The record followed here is ChEMBL document CHEMBL1961873, “Compounds: GSK PKIS; Assays: Nanosyn kinase panel” (2012).

Experiment [1] deals with Tyrosine-protein kinase Fer (Homo sapiens) (UniProt P16591). Conditions: at 1 µM.
Experiment [2] deals with Tyrosine-protein kinase Fes/Fps (Homo sapiens) (UniProt P07332). Conditions: at 0.1 µM.
For experiment [3] the target is unchanged. Particulars: at 1 µM.
Experiment [4] has as its target Fibroblast growth factor receptor 1 (Homo sapiens) (UniProt P11362). Particulars: at 0.1 µM.
For experiment [5] the target is unchanged. Conditions: at 1 µM.
In experiment [6] the target is Fibroblast growth factor receptor 2 (Homo sapiens) (UniProt P21802). Particulars: at 0.1 µM.
Chain of Fibroblast growth factor receptor 2 (Homo sapiens) (P21802 22-821 limits assumed): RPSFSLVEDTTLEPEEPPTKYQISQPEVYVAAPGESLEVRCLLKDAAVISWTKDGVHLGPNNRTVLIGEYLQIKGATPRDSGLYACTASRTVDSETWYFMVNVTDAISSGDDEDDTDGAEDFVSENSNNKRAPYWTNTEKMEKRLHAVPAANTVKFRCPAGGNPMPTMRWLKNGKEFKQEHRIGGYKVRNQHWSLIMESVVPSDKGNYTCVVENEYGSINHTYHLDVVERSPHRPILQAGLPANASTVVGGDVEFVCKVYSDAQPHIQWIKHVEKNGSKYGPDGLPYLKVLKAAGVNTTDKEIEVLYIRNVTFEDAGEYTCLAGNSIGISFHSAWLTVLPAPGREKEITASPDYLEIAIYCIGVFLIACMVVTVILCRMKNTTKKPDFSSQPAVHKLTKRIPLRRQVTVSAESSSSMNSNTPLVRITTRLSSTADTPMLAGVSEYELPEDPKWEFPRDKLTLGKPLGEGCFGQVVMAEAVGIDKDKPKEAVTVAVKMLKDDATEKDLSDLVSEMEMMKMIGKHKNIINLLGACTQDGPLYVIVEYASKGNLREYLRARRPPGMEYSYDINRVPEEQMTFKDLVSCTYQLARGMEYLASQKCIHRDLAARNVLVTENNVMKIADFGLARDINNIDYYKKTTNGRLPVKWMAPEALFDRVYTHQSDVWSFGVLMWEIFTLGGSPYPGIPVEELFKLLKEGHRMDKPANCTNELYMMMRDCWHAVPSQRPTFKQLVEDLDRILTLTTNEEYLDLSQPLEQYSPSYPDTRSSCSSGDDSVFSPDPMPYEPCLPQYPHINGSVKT
The target is the same in experiment [7]. Conditions: at 1 µM.
For experiment [8], the target named is Fibroblast growth factor receptor 3 (Homo sapiens) (UniProt P22607). Particulars: at 0.1 µM.
The target is the same in experiment [9]. Particulars: at 1 µM.
In experiment [10] the target is Fibroblast growth factor receptor 4 (Homo sapiens) (UniProt P22455). Particulars: at 0.1 µM.
The target is the same in experiment [11]. Particulars: at 1 µM.
The target in experiment [12] is Tyrosine-protein kinase Fgr (Homo sapiens) (UniProt P09769). Conditions: at 0.1 µM.
Chain of Tyrosine-protein kinase Fgr (Homo sapiens) (P09769 2-529 limits assumed): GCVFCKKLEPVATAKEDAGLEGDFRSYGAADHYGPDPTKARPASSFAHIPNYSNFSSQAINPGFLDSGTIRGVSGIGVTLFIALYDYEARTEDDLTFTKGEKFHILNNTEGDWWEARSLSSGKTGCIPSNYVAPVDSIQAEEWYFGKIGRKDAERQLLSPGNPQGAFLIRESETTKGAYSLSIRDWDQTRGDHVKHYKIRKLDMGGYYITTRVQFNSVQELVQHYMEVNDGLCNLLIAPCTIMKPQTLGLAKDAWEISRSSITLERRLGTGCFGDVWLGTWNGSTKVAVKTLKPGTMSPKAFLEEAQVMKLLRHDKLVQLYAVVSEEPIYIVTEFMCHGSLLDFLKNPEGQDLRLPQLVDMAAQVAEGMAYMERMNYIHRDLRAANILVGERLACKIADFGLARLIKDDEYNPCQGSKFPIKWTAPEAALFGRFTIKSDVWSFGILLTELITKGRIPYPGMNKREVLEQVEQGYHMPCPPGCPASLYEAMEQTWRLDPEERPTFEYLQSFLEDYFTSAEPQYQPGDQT
Experiment [13] has the same target. Particulars: at 1 µM.
Experiment [14] concerns the target Vascular endothelial growth factor receptor 1 (Homo sapiens) (UniProt P17948). Conditions: at 0.1 µM.
For experiment [15] the target is unchanged. Conditions: at 1 µM.
For experiment [16], the target named is Receptor-type tyrosine-protein kinase FLT3 (Homo sapiens) (UniProt P36888). Conditions: at 0.1 µM.
The target is the same in experiment [17]. Conditions: at 1 µM.
The test system of experiment [18] is T1, Receptor-type tyrosine-protein kinase FLT3 (Homo sapiens), P36888 [D835Y].
T1 sequence (whole entry): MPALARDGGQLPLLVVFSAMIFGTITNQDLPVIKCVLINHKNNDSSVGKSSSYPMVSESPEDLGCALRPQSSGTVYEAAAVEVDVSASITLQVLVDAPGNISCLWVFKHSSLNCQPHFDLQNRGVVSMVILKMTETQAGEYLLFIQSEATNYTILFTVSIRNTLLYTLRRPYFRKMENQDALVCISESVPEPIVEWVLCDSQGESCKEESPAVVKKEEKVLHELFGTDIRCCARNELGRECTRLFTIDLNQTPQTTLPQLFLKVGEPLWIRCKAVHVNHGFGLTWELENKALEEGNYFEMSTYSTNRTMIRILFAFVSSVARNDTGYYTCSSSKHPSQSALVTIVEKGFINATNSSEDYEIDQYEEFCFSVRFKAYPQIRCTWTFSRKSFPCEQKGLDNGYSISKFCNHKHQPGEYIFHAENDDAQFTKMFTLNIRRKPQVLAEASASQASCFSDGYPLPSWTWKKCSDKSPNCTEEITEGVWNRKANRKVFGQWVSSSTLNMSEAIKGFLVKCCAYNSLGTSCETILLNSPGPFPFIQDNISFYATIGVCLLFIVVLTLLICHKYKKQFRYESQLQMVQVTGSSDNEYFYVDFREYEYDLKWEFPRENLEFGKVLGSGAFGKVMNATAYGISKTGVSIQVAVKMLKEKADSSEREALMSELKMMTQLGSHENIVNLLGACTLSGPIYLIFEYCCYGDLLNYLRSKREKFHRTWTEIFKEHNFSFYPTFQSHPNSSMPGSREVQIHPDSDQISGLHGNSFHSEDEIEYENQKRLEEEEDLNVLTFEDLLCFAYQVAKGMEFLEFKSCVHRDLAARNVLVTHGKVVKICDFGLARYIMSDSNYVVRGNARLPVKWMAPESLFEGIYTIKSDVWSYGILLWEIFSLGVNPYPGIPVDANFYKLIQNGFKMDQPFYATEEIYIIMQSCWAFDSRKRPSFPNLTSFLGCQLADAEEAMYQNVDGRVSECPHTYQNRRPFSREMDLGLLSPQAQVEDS
Particulars: at 0.1 µM.

The target in experiment [19] is Non-receptor tyrosine-protein kinase TYK2 (Homo sapiens) (UniProt P29597). Conditions: at 1 µM.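 Further: values are mean percent inhibition of TYK2 kinase.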
Chain of Non-receptor tyrosine-protein kinase TYK2 (Homo sapiens) (P29597 whole entry): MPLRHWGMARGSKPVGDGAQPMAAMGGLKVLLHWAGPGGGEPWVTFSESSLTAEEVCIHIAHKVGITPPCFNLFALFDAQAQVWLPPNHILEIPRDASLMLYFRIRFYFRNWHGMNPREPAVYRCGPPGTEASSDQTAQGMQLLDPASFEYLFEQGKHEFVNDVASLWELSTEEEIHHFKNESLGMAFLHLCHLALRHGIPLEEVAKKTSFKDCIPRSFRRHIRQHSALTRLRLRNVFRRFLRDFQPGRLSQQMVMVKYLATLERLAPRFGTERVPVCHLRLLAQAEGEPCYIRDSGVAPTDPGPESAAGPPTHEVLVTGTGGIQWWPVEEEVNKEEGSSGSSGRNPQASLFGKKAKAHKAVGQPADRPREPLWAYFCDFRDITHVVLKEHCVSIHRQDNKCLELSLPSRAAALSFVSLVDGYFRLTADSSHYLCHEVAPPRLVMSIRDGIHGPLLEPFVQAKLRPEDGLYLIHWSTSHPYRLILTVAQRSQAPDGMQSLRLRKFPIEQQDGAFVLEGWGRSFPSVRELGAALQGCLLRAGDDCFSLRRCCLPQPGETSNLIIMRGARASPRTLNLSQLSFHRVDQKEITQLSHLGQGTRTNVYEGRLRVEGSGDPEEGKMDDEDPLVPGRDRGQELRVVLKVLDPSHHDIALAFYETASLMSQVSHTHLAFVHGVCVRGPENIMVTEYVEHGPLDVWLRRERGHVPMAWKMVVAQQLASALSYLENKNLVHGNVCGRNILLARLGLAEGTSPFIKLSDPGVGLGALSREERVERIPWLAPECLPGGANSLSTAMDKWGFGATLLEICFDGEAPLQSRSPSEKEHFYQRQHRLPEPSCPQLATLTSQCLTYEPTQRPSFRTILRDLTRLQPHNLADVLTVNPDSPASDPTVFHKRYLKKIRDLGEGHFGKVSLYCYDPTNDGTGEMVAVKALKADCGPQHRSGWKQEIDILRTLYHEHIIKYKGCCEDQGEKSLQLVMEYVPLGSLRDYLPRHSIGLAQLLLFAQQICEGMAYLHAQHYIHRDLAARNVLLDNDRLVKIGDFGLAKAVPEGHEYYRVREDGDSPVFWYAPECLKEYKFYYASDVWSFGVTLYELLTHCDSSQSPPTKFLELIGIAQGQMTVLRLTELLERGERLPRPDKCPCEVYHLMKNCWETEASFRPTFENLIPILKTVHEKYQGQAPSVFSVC
For experiment [20], the target named is T2, Tyrosine-protein kinase receptor TYRO3 (Homo sapiens) (UniProt Q06418).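 Further: reported percentages are averaged inhibition values of TYRO3 kinase activity.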
T2 sequence (whole entry): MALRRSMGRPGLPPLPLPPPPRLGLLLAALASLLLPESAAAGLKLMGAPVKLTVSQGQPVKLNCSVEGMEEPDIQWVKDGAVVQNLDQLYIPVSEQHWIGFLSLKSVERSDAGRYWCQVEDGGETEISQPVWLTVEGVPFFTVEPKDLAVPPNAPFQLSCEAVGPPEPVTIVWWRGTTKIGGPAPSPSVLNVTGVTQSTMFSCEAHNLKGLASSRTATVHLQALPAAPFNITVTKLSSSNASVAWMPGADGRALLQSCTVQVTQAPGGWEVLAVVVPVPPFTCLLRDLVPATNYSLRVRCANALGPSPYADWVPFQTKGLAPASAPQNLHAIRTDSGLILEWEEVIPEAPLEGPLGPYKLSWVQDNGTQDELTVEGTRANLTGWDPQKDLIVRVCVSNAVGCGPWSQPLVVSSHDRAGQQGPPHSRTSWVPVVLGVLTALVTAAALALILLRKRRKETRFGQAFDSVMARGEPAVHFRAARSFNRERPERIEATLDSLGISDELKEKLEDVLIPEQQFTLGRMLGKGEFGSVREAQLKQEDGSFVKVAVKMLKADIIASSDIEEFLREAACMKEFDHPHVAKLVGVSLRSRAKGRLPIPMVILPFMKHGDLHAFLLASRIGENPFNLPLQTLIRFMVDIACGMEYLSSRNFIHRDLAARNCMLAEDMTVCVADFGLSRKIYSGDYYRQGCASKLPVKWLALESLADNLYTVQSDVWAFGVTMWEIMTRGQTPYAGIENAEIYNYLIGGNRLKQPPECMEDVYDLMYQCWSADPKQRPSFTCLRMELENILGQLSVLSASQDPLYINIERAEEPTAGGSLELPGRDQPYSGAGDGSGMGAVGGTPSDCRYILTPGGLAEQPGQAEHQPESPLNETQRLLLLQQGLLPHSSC
Particulars: at 0.1 µM.

Chain of Tyrosine-protein kinase Fes/Fps (Homo sapiens) (P07332 whole entry): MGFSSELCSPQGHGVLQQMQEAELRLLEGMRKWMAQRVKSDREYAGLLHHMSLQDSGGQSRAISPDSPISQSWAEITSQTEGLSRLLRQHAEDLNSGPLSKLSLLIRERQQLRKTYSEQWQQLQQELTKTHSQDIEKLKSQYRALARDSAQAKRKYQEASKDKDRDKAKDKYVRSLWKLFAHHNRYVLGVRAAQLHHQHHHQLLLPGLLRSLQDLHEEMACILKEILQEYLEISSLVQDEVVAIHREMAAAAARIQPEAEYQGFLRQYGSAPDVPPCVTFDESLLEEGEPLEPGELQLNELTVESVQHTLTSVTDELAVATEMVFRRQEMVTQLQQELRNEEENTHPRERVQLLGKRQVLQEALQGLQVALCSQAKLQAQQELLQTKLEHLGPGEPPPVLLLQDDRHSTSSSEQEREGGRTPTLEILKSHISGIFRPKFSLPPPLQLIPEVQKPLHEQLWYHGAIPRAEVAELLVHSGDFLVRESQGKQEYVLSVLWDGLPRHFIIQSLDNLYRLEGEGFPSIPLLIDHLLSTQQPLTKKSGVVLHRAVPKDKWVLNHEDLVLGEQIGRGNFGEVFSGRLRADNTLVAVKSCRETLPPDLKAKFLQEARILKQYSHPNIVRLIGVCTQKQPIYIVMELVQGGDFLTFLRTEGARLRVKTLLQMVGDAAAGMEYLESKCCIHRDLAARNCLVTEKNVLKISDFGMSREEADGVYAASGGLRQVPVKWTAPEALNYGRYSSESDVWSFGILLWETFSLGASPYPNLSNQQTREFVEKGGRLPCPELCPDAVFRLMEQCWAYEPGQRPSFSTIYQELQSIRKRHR
Chain of Fibroblast growth factor receptor 1 (Homo sapiens) (P11362 22-822 limits assumed): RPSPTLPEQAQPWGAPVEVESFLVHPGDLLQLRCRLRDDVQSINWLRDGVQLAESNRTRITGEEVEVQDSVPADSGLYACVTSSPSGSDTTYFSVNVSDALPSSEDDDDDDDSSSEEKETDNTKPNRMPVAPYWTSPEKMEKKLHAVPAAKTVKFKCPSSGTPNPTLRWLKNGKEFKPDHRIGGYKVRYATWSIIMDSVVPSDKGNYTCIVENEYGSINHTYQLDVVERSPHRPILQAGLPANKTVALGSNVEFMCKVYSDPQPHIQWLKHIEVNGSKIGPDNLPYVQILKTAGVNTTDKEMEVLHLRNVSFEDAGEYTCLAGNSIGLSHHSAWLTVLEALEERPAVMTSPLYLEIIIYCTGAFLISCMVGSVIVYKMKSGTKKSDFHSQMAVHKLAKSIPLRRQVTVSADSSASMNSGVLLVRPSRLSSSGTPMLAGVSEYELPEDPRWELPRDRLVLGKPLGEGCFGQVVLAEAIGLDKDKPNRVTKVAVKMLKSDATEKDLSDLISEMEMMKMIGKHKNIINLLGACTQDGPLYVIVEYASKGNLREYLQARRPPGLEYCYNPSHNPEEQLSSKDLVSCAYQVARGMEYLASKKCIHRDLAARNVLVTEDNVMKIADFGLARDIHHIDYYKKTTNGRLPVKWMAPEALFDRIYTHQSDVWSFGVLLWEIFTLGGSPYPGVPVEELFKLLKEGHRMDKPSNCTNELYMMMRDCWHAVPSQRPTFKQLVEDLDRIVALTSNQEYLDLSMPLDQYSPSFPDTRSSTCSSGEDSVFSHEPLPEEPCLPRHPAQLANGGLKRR
Chain of Tyrosine-protein kinase Fer (Homo sapiens) (P16591 whole entry, looked up): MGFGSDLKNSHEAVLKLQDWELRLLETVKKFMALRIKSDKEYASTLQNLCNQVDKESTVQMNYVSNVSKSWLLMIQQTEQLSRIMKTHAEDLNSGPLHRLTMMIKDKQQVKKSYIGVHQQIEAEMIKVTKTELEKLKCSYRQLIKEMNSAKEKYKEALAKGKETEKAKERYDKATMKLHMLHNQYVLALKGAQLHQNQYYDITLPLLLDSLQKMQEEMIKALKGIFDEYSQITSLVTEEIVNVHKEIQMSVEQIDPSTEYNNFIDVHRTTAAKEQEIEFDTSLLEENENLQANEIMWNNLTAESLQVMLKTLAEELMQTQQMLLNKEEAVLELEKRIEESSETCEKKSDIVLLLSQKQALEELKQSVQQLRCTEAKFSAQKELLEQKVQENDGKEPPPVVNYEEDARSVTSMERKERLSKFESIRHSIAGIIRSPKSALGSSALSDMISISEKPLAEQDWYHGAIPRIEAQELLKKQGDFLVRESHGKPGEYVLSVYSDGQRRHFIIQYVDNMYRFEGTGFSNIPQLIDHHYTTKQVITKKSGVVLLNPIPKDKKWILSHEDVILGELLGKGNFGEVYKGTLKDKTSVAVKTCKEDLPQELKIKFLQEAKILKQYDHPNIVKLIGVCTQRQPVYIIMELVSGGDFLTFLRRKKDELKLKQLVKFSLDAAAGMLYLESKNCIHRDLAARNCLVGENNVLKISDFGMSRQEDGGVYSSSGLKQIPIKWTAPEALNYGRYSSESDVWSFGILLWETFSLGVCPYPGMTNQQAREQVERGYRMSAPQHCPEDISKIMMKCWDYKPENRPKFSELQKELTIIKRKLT

For orientation: inhibition means the change of the read-out against control, counted positive when it falls. As to `Cc1nc(-c2ccccc2)n2nc(NCCCN3CCOCC3)ncc12`, the inhibition in experiment [1] was 2.98%; in [2], 2.16%; in experiment [3], 3.03%; in [4], -1.62%; in experiment [5], -3.57%; in experiment [6], 3.94%. The inhibition in [7] turned out to be 11.8%; in experiment [8], 6.35%; in experiment [9] it was 4.45%; in experiment [10] it was 6.31%; in experiment [11], 3.35%; in [12] it was 2.33%. The inhibition in experiment [13] is 4.11%; in [14], 2.94%; in [15] it was -1.07%; in experiment [16], 2.39%; in [17], 4.33%; in [18], -0.33%. Also, the inhibition in [19] is 0.82%; in experiment [20] it was 0.92%.
On to `Cc1ccc(NC(=O)CC2CC2)cc1-c1ccc(C(=O)NCC2CC2)cc1`, for which the inhibition was determined as 7.65% in [1]; 2.28% in experiment [2]; 4% in experiment [3]; 5.11% in experiment [4]; 4.06% in experiment [5]; 1.09% in experiment [6]. Besides, the inhibition in experiment [7] was 4.24%; in experiment [8], 2.17%; in [9], 3.92%; in experiment [10], -2.17%; in [11], 1.67%; in [12], 7.45%. For the same compound, the inhibition in experiment [13] is 6.65%; in experiment [14], -0.36%; in experiment [15], 1.74%; in experiment [16] it was 1.93%; in [17], 3.21%; in experiment [18], -2.84%. Besides, the inhibition in experiment [19] was -2.78%; in experiment [20], 2.48%.
Take `CN(c1ccc(NC(=O)Nc2ccc(OC(F)(F)F)cc2)cc1)c1ccnc(Nc2cccc(S(N)(=O)=O)c2)n1`: the inhibition in [1] was found to be 60.4%; in experiment [2] it was 4.7%; in experiment [3], 21.8%; in experiment [4] it was 2.49%; in [5], 20.3%; in [6], 16.2%. For the same compound, the inhibition in [7] is 53.9%; in experiment [8], 3.87%; in [9], 23.3%; in [10], -0.53%; in experiment [11] it was 2.57%; in [12], 13.8%. Also, the inhibition came to 57.2% in experiment [13]; 44.4% in experiment [14]; 96.1% in experiment [15]; 28.6% in experiment [16]; 87.4% in experiment [17]; 2.56% in experiment [18]. Moreover, the inhibition was -2.45% in [19] and 3.15% in experiment [20].
As for `CCS(=O)(=O)c1ccc(OC)c(Nc2nccc(N(C)c3ccc4c(C)n[nH]c4c3)n2)c1`, the inhibition is 34.3% in experiment [1]; 3.93% in experiment [2]; 6.48% in experiment [3]; 8.89% in [4]; 37.3% in experiment [5]; 18.8% in experiment [6]. For the same compound, the inhibition in [7] is 56.1%; in [8], 17.4%; in experiment [9], 54.7%; in experiment [10], -0.42%; in [11], 11.3%; in experiment [12] it was 23.1%. Besides, the inhibition in experiment [13] is 61.6%; in experiment [14], 60.8%; in experiment [15] it was 91.2%; in experiment [16], 6.38%; in experiment [17], 6.74%; in experiment [18], -7.67%. Also, the inhibition in experiment [19] is -2.86%; in [20], 1.44%.
For `Oc1cccc(-c2nc(-c3ccccc3)[nH]c2-c2ccncc2)c1`, the inhibition in experiment [1] stood at 0.53%; in experiment [2] it was 2.34%; in [3] it was 1.64%; in experiment [4], 1.95%; in experiment [5], 7.19%; in [6], 4%. Besides, the inhibition in experiment [7] was 9.16%; in [8], 4.28%; in [9], 5.69%; in [10], 1.36%; in experiment [11], 1.85%; in experiment [12], 5.71%. The inhibition is 19.5% in [13]; 10.6% in experiment [14]; 43.8% in experiment [15]; 5.28% in [16]; 19.5% in experiment [17]; 0.36% in experiment [18]. Also, the figures for the inhibition in [19] and in experiment [20] were -1.42% and 3.99%, respectively.
